# Screening data: PubChem BioAssay, National Center for Advancing Translational Sciences (NCATS)
# BLM helicase inh – Bloom syndrome helicase (human) inhibition. recombinant BLM DNA unwinding, fluorescence dequenching. Potency, µM (highest dose often 56.1 µM), for inactives: top-dose activity change, negative = inhibition, most hits filed as inhibitors. 0.2% of 350,000 active;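 note: plate controls were vehicle for no effect and no enzyme for full effect; nearly all actives have a fitted effect of over 35% in size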
# TDP1 block – TDP1 (human) enzyme inhibition. recombinant TDP1, AlphaScreen DNA substrate cleavage. Potency, µM (doses to about 130 µM), without a hit: top-dose activity change, negative = inhibition, hits mostly inhibitors. 0.28% of 350,000 active. AID 485290; note: nearly all actives have a fitted effect of over 40% in size
#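 Enzyme-compound mixtures sat 15 min at room temperature, followed by a 5 min reaction with 15 nM final substrate and 10 min with AlphaScreen beads. Recombinant human Tdp1 was used at 1 nM final.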
# RECQ1 helicase – inhibitors of human RECQ1 DNA helicase; P46063; RECQ1 DNA unwinding, red fluorescence kinetic read; Potency, µM (top dose mostly 57.3 µM), inactives show at the highest dose activity, negative = inhibition, most hits filed as inhibitors; 0.54% of 240,000 active; AID 2549;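 note: plate controls were vehicle for no effect and no enzyme for full effect; nearly all actives have a fitted effect of over 30% in size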
#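 50 nM RECQ1T1 preincubated 15 min with compound in Tris pH 8.0 buffer with MgCl2, DTT, Tween-20 and 2.5 ug/ml poly(dI-dC); started with 200 nM TAMRA/BHQ-2 forked duplex and 2 mM ATP. Unwinding read as fluorescence (525/598 nm), two reads 2 h apart.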
# FEN1 inhibitor – inhibitors of human flap endonuclease 1; Recombinant FEN1 flap cleavage, fluorescence, 15 min; Potency, µM (titrated, usually from 114 µM), without a hit: at the top dose activity change, negative = inhibition, most hits filed as inhibitors; 0.35% of 390,000 active; note: nearly all actives have a fitted effect of over 65% in size
#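 Enzyme 10 nM, 15 min RT preincubation with compound; start with substrate 50 nM final; reads at 0 and 15 min; qHTS titration, four-parameter Hill fit.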
# APE1 inh-1 – inhibitors of human APE1 endonuclease; P27695; 0.35% of 350,000 active; Potency, µM (series often up to 65.8 µM), for inactives: at the top dose activity change, negative = inhibition, hits mostly inhibitors; recombinant APE1, TAMRA/BHQ-2 abasic DNA cleavage fluorescence; AID 2517;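 note: plate controls were vehicle for no effect and reference inhibitor for full effect; nearly all actives have a fitted effect of over 55% in size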
#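 APE1 at 0.75 nM final was preincubated with compound 15 min at room temperature, then 50 nM double-stranded THF abasic-site substrate (5'-TAMRA/3'-BHQ-2) was added. Fluorescence (ex 525/em 598 nm) was read kinetically; third-minus-first read gave activity.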
# DNA dye displace – DNA dye displacement counter-screen activity. Potency, µM (highest dose often 28.5 µM), for the others: at the highest dose activity change, negative = inhibition, actives largely listed as inhibitors. shares compounds with APE1 inh-1. DNA fluorescent dye displacement counterscreen, fluorescence. 7% of 480 active. AID 2564;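 note: loss of thiazole orange fluorescence as the dye is displaced from duplex DNA; 0% = ThO with dsDNA and no compound and -100% = ThO without dsDNA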
# Endo IV inh – blocks E. coli endonuclease IV DNA cleavage | shares compounds with APE1 inh-1 | E. coli Endo IV, fluorogenic AP-site DNA cleavage | Potency, µM (highest dose often 27.1 µM), for the others: at the top dose activity change, negative = inhibition, usual class: inhibitors | 4% of 560 active | AID 2565;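 note: plate controls were uninhibited enzyme wells for no effect and no enzyme buffer wells for full effect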
# APE1 inh-2 – APE1 (human) endonuclease inhibition, confirmation; shares compounds with APE1 inh-1; purified APE1, fluorogenic abasic-site DNA cleavage; Potency, µM (series often up to 57.1 µM), for the others: at the highest dose activity change, negative = inhibition, hits mostly inhibitors; 44% of 750 active; note: nearly all actives have a fitted effect of over 30% in size
# APE1 FP – APE1 (human) DNA binding inhibition, fluorescence polarization; shares compounds with APE1 inh-1; APE1 binding to TAMRA-labelled double-stranded DNA, fluorescence polarization displacement; Potency, µM (doses to about 28.5 µM), for inactives: top-dose activity, negative = inhibition, actives largely listed as inhibitors; 7% of 480 active; AID 2573
# Numbers without * were called inactive; i = inactive; ? = inconclusive; / = no result given; [ ] = dose if it differs, or a comment. In the library only some 0.92% were active in any assay of this set; here they are far more common. Calls come from the whole dose curve; as a rule, active = well fitted curve in the direction sought with a large enough effect; inconclusive = small, poorly fitted or top-dose-only effect, or another doubt; inactive = no such curve, though single readings can be large; an effect the other way counts as inactive or inconclusive. Unless noted, % is set by controls: 0 for no effect and ±100 for the full control effect; potency is the fitted concentration of half-maximal effect.
SMILES,BLM helicase inh,TDP1 block,RECQ1 helicase,FEN1 inhibitor,APE1 inh-1,APE1 inh-2,others
Cc1cccc([S+](=O)([O-])NC2CCN(C#N)CC2)c1,/,0%,/,/,/,/,
CC(=O)NN1C(=O)/C(=C/c2ccc(Br)o2)SC1=S,-10%,?,?,40µM*,32µM*,?,DNA dye displace=-8%;Endo IV inh=4%;APE1 FP=19%
Clc1ccc(-c2csc(N/N=C/c3cccnc3)n2)c(Cl)c1,-13%,79µM*,-14%,-11%,17%,-22%,
Cc1ccc(NC(=O)c2cnn3c2NC(=C2CC2)C=C3C(F)F)cc1C,/,/,/,-1%,/,/,
Cc1ccccc1CNCCCSc1nnnn1C,2%,4%,/,8%,/,/,
Cc1cccc(C)c1-n1c(SCC(=O)NCCCCCC(=O)O)nnc1-c1cccc([S+](=O)([O-])N2CCCC2)c1,/,/,/,/,37%,/,
Cc1ccccc1OC(C)C(=O)Nc1ccc2c(c1)OCCO2 (configuration not stated),0%,2%,/,-12%,8%,/,
Fc1ccc(C2CC(c3cccs3)=NN2c2ccccc2)cc1 (configuration not stated),-10%,/,i,-8%,-6%,-17%,
Cc1ccccc1Nc1nc(C#N)nc(NC2CCCC2)n1,/,-4%,/,/,/,/,
FC(F)(F)c1cc(Oc2ccc(Cl)cc2)nc(-c2ccccn2)n1,-4%,2%,-5%,10%,-4%,/,
C[n+]1c(/C=C/c2ccc3c(c2)OCO3)ccc2ccccc21,1%,4%,12%,0%,5%,/,
Cc1cccc(-n2c(=O)c3c4c(sc3n3cnnc23)CCCC4)c1,0%,/,/,18%,/,/,
Cc1ccnc(NS(=O)(=O)c2ccc(NC(=O)C3C4C=CC(C4)C3C(=O)O)cc2)n1 (configuration not stated),-7%,50µM*,-5%,3%,?,-2%,
O=[N+]([O-])c1cccc2c[nH]nc12,-27%,/,28µM*,/,6.3µM*,13µM*,Endo IV inh=-47%[57.1 µM]
N#C/C(=C/c1ccc(-c2cc(C(=O)O)cc(C(=O)O)c2)o1)c1nc2ccccc2s1,55%,/,?,/,?,14µM*,DNA dye displace=?;Endo IV inh=?;APE1 FP=-8%
COc1ccc(NS(=O)(=O)c2ccc(O)c(C(=O)OCC(=O)NC(C)C3CC4CCC3C4)c2)cc1 (configuration not stated),-12%,/,-14%,2%,22µM*,?,DNA dye displace=?;Endo IV inh=-6%;APE1 FP=?
Cc1ccc(CCN2CC(C(=O)NC3CCCCC3)CC2=O)cc1 (configuration not stated),-3%,3%,/,2%,16%,/,
CSc1ccc(S(=O)(=O)NCC(=O)OCC(=O)NCc2cccs2)cc1[N+](=O)[O-],/,-13%,/,-6%,-8%,/,
Cc1ccc(S(=O)(=O)N2CC=C(c3c(C)n(C)c4ccccc34)CC2)cc1,-9%,6%,-16%,-18%,0%,/,
N#Cc1cc2nc(O)c(O)nc2cc1[N+](=O)[O-],1%,7%[56.1 µM],2%,-1%,?,-82%,Endo IV inh=-10%[57.1 µM]
